Values joined by “and” are separate entries in the source; they are usually repeats but may differ in a detail not shown here. Identical values can stand only once. Compounds without any hit were thinned out: in the full panel of roughly 83,000, 20% have a hit.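 The endpoint reported here, percent growth, reads 100 for growth as untreated, 0 for no net growth and -100 for all cells dead.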 A number with no mark means an inactive call. Active and inactive are the calls of the source. Rule for the calls: active = growth percent below 10; inactive = the rest.

Experiment in all cases: NCI-60 one-dose screen, 48 h (100 = growth as untreated, 0 = no growth, -100 = all killed)
The test system of assay [1] is SK-MEL-2 melanoma. Conditions: 10 µM unless noted.
The subject of assay [2] is EKVX NSCLC. The note with it: 10 µM unless noted.
In assay [3] the test system is SN12C renal. Conditions: 10 µM unless noted.
The test system of assay [4] is UO-31 renal. The note with it: 10 µM unless noted.
The test system of assay [5] is TK-10 renal.
In assay [6] the test system is ACHN renal. Conditions: 10 µM unless noted.
For assay [7], the system named is A498 renal. The note with it: 10 µM unless noted.
The subject of assay [8] is CCRF-CEM leukemia. The note with it: 10 µM unless noted.
In assay [9] the test system is MOLT-4 leukemia. Conditions: 10 µM unless noted.
Assay [10] deals with RPMI-8226 leukemia. Conditions: 10 µM unless noted.
In assay [11] the test system is OVCAR-8 ovarian. Conditions: 10 µM unless noted.
Assay [12] concerns OVCAR-4 ovarian. Conditions: 10 µM unless noted.
Assay [13] relates to SK-OV-3 ovarian. The note with it: 10 µM unless noted.
The test system of assay [14] is OVCAR-3 ovarian. The note with it: 10 µM unless noted.
Assay [15] concerns HS 578T breast. The note with it: 10 µM unless noted.
The test system of assay [16] is NCI/ADR-RES ovarian. Conditions: 10 µM unless noted.
Assay [17] deals with CAKI-1 renal. The note with it: 10 µM unless noted.
Assay [18] deals with SR leukemia. The note with it: 10 µM unless noted.
Assay [19] deals with IGROV1 ovarian. The note with it: 10 µM unless noted.
The subject of assay [20] is OVCAR-5 ovarian. The note with it: 10 µM unless noted.

As to `CCCCCCCCCCCC[n+]1ccccc1` (tested in a mixture with another compound), the growth is -83.5% (active) in assay [1]; -20.5% (active) in [2]; -15.9% (active) in assay [3]; 1.25% (active) in assay [4]; -47.5% (active) in [5] (10 µM unless noted); 22.2% in [6]. Besides, the growth in assay [7] was 42%; in assay [8], -2.6% (active); in assay [9], -30.6% (active); in assay [10], -56.2% (active); in assay [11] it was -30.2% (active); in assay [12] it was 4% (active). Further, the growth is -18.4% (active) in [13], -63.1% (active) in assay [14], -28.7% (active) in assay [15] and 55.3% in assay [16].
Regarding `CC(C)=CCCC(C)C1=C(O)C(=O)C(C)=CC1=O` (configuration not stated), the growth is 92.9% in assay [1]; 122% in assay [2]; 106% in assay [3]; 5.08% (active) in assay [5] (10 µM); -99.3% (active) and -84.7% (active) in assay [5] (100 µM); -39% (active) in assay [6]. Also, the growth was 88.4% in assay [17]; 92.9% in assay [7]; -29.2% (active) in assay [8]; -30.1% (active) in assay [9]; -12.4% (active) in assay [18]; -34.2% (active) in assay [10]. Moreover, the growth in [13] was 97.8%; in assay [19], -75.7% (active); in assay [14], -12.5% (active); in assay [15], 94.4%; in assay [16] it was 95%.
Regarding `Oc1ccc(Nc2ccc3ccccc3c2)cc1`, the growth in assay [1] is 62.4%; in assay [2] it was 79%; in assay [3], 64.8%; in [4] it was 10.6%; in assay [5] (10 µM unless noted), 45.3%; in [17], 8.98% (active). Moreover, the growth is 94.1% in assay [7]; 49% in [8]; 46.8% in assay [9]; 50.4% in [18]; 58.6% in assay [10]; 59.8% in assay [11]. Moreover, the growth in assay [20] is 71.5%; in [12], 60.2%; in [13], 89.3%; in [19], 58.1%; in assay [14], 69.8%; in [15], 87.6%. Further, the growth in assay [16] is 41.8%.
As for `CC12CCC(O)CC1=CCC1C2CCC2(C)C3=NN=CC3CC12` (configuration not stated), the growth is 118% in assay [1]; 81.9% in assay [2]; 105% in [3]; 105% in [4]; 108% in [5] (10 µM unless noted); 127% in [17]. The growth is 124% in [7]; 91% in assay [8]; 83.8% in assay [9]; 60.1% in assay [18]; 96.5% in assay [10]; 107% in assay [11]. In addition, the growth in assay [12] is 107%; in assay [13], 115%; in [14] it was 116%; in assay [15], 95.6%; in assay [16], 98.6%.
For the compound `COc1ccc2nc3cc([N+](=O)[O-])ccc3c(NNc3ccccc3)c2c1`, the growth in assay [1] is 74.9%; in assay [2], 83.1%; in [3] it was 92.4%; in assay [4] it was 91.4%; in assay [5] (10 µM unless noted), 60%; in [6], 68.7%. In addition, the growth in [17] is 86.1%; in [8], 90.6%; in assay [9], 128%; in assay [10], 62.1%; in assay [11], 81.7%; in assay [12] it was 72.8%. Further, the growth in assay [13] was 71.9%; in assay [19] it was 88.2%; in [14], 72.6%; in assay [16], 84.6%.
With `CN(C)c1ccc(C(=C2C=CC(=[N+](C)C)C=C2)c2ccc(N(C)C)cc2)cc1`, the growth is -57.8% (active) in assay [1]; -44% (active) in [2]; -67% (active) in assay [3]; -97.9% (active) in assay [4]; -95.9% (active) in assay [6]; -27.5% (active) in assay [17]. Besides, the growth is -91% (active) in assay [7]; -16.6% (active) in assay [8]; -14.3% (active) in [18]; -51.8% (active) in assay [10]; -44.8% (active) in assay [11]; -18.5% (active) in assay [12]. Besides, the growth in assay [13] was -90.9% (active); in assay [19], -37.2% (active); in assay [14] it was -91.1% (active); in assay [15] it was 1.62% (active).
With `CN(C)CCSC1=Nc2ccc(Cl)cc2C(c2ccccc2Cl)N(C)C1` (configuration not stated), the growth was 81.8% in assay [1]; 81% in [2]; 63.8% in [3]; 24.5% in [4]; 64.9% in assay [5] (10 µM unless noted); 20.5% in assay [17]. Also, the growth in assay [7] was 127%; in assay [8], 85.2%; in assay [9] it was 79.2%; in assay [18], 44.1%; in [10], 50.7%; in assay [11], 78.8%. Besides, the growth in assay [20] was 88.4%; in [12], 39.4%; in assay [13], 72%; in assay [19] it was 41.6%; in [14] it was 59.9%; in assay [15], 24.2%. Besides, the growth in assay [16] was 66%.
As to `O=C(c1ccccc1)C(Br)[N+](=O)[O-]` (configuration not stated), the growth in assay [1] was 97.5%; in [2] it was 96.5%; in assay [3], 103%; in assay [4] it was 80.8%; in [5] (10 µM unless noted), 106%; in assay [17], 93%. For the same compound, the growth in assay [7] is 101%; in assay [8] it was 24.8%; in assay [9], 20.6%; in assay [18], 5.17% (active); in assay [10], 75.9%; in assay [11], 83.9%. Also, the growth in assay [20] is 96.4%; in [12] it was 104%; in assay [13], 79.9%; in assay [19], 103%; in [14], 101%; in assay [15], 91.3%. Further, in assay [16], the growth is 101%.
With `Nc1nc(-c2ccccc2)nc(N)c1N=O`, the growth is 88% in assay [1]; 89.1% in [2]; 74% in [3]; 45.8% in [4]; 51.6% in assay [5] (10 µM unless noted); 32.4% in assay [17]. In addition, the growth was 112% in assay [7]; 34.8% in assay [8]; 58.1% in assay [9]; 27.4% in assay [18]; 41% in assay [10]; 54.3% in assay [11]. Moreover, the growth in [20] was 96.9%; in assay [12] it was 83.9%; in assay [19], 68.6%; in assay [14], 27.7%; in assay [15], 65%; in [16], 78.5%.

Source of the values: PubChem BioAssay (NCI).
